This is an account of results in PubChem BioAssay (NCI).

Compounds without any hit were thinned out: in the full panel of roughly 83,000, 20% have a hit.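 48-hour exposure, single concentration, 96-well plates; percent growth endpoint where 0 means no net growth. Active: below 10.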 Values without a mark were called inactive. The source made the active and inactive calls.

For this experiment, the system named is HCC-2998 colon. Briefly: NCI-60 one-dose screen, 48 h (100 = growth as untreated, 0 = no growth, -100 = all killed). As to conditions: 10 µM unless noted.
Turning to `CN(C)CCCNC(=O)c1cncnc1Nc1ccc2c(ccn2Cc2cccc(F)c2)c1`, the growth was 97.6%. For `CCOC(=O)/C(=C(/C)NCC(C)C)c1cc(O)c(O)c2c(C)cc(=O)[nH]c12` the value was 61.9%; for `COc1ccc(Nc2ncc(C#N)c(NCCCNC(=O)C3CCC3)n2)cc1`, 97.2%; for `C=C1SC(=Nc2ccccc2Cl)N(C(=O)c2sc3ccccc3c2Cl)C1(C)C`, 72.9%. Next, `CN1CC(c2ccc(Br)cc2)C(C(=O)c2ccc(Br)cc2)C12C(=O)Nc1ccccc12` (centres undefined): 84.5%; `CC(C)Cc1nc(Nc2ccccc2)[nH]c(=O)c1C#N`: 38.1%; `CC(C)(C)c1ccc(S(=O)(=O)Oc2ccc(-c3sc4cc(OS(=O)(=O)c5ccc(C(C)(C)C)cc5)ccc4c3C(=O)c3ccc(OCCN4CCCCC4)cc3)cc2)cc1`: 98.1%. For `Nc1ncccc1O` the value was 97.4%; for `COc1cc(C[C@H]2COc3cc(O)cc(O)c3C2=O)ccc1O`, 88.2%. Take `CCN(CC)C(=O)CC1=C(C)/C(=C/c2[nH]c(-c3ccc[nH]3)cc2OC)N=C1C`: the growth was 30.4%.

With `COc1ccc(C2CC(c3ccccc3)=NN2C(=O)c2cc(OC)c(OC)c(OC)c2)cc1O` (centres undefined), the growth is -1.27% (active). With `C[C@@H]1CN(c2cnc(C(=O)Nc3cc(F)cc4cccnc34)cn2)C[C@H](C)N1`, the growth was 91.7%. Next, `O=C(Nc1cc(Cl)ccc1O)c1ccccc1Nc1ccnc(C(F)(F)F)c1`: 3.95% (active); `O=c1ccc2ccc(OCCN3CCCCC3)cc2o1`: 98%.
